Experimental data from PubChem BioAssay (Tox21).
Inconclusive results are not listed. Active and inactive are the calls of the source. Unless noted, calls follow the shape of the dose curve; as a rule, active = well fitted curve in the direction sought with a large enough effect in the repeat runs; inconclusive = weak or mixed curves; inactive = no such curve, though single readings can be large; an effect the other way counts as inactive or inconclusive.

Key:
[1] = qHTS assay for small molecule agonists of the p53 signaling pathway (AID 651631; calls by dose curve; also: nearly all actives have a fitted effect of over 15% in size)
Procedure, shortened: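 Testing took place in human colorectal HCT-116 cells with stable p53RE-driven beta-lactamase. After 16 h of compound exposure at 37 °C, a FRET substrate was added and fluorescence recorded 2 h later.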

[2] = qHTS assay for small molecules that induce genotoxicity in human embryonic kidney cells expressing luciferase-tagged ATAD5 (AID 651632); also: nearly all actives have a fitted effect of over 15% in size; also: potency is read from the fitted curve at half-maximal effect
Procedure, shortened: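 Reporter cells (HEK293T) express luciferase-tagged ATAD5, a protein that accumulates after DNA damage. Treat 16 hr at 37C/5% CO2, add Amplite, wait 30 min at RT, and read luminescence.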

[3] = qHTS assay for small molecule agonists of the p53 signaling pathway - cell viability (AID 651633; calls by dose curve; also: series mostly up to about 83 µM; nearly all actives have a fitted effect of over 30% in size)
Procedure, shortened: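 p53RE-bla cells were treated with compound for 16 hours at 37 C. Cytotoxicity was then measured as CellTiter-Glo luminescence after 30 min at room temperature.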

[4] = qHTS assay for small molecules that induce genotoxicity in human embryonic kidney cells expressing luciferase-tagged ATAD5 - cell viability (AID 651634; calls by dose curve; also: nearly all actives have a fitted effect of over 25% in size)
Procedure, shortened: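 Seeding of 2,000 HEK293T ATAD5-luciferase cells per well preceded pin-tool compound transfer. Plates sat 15.5 hr at 37C under 5% CO2, then fluorescence was read after 30 min with CellTiter-Fluor.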

[5] = qHTS assay for small molecule disruptors of the mitochondrial membrane potential - cell viability (AID 720634; calls by dose curve;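 also: human HepG2 liver cancer cells; series mostly up to about 83 µM; nearly all actives have a fitted effect of over 20% in size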)
Procedure, shortened: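 Measuring cytotoxicity alongside mitochondrial potential, the screen quantified ATP by luminescence in HepG2 cells after 1 hr compound incubation and a 30 min room-temperature CellTiter-Glo step.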

[6] = qHTS assay for small molecule disruptors of the mitochondrial membrane potential (AID 720635)
Procedure, shortened: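 HepG2 cells exposed to compound 1 hr at 37C, then Mito-MPS dye 30 min. Ratio read of aggregate (540/590 nm) versus monomer (490/535 nm) fluorescence.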

[7] = qHTS assay to test for compound auto fluorescence at 590 nm (red) in HepG2 cells (AID 720674)
Procedure, shortened: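 HepG2 cells, 2,000 per well in MEM with 10% FBS, attached overnight at 37 C, then got 23 nL compound or DMSO. After 1 hr at 37 C, 5% CO2, red fluorescence was read at 540/590 nm against Rose Bengal sodium as reference.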

[8] = qHTS assay to test for compound auto fluorescence at 535 nm (green) in HepG2 cells (AID 720675)
[9] = qHTS assay to test for compound auto fluorescence at 460 nm (blue) in HEK293 cells (AID 720678)
Procedure, shortened: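 HEK293 cells (2,000 per well, medium with 10% dialyzed FBS) attached for 4-5 hr at 37C, then received compound and stood overnight at 37C, 5% CO2. Blue fluorescence was read at Ex/Em 405/460 nm and expressed relative to triamterene.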

[10] = qHTS assay to test for compound auto fluorescence at 590 nm (red) in HEK293 cells (AID 720679)
Procedure, shortened: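 HEK293 cells (2,000/well, medium with 10% dialyzed FBS) attached for 4-5 hr at 37C, received 23 nL compound and were incubated overnight at 37C, 5% CO2. Red fluorescence was then read at 540/590nm Ex/Em, referenced to Rose Bengal sodium.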

[11] = qHTS assay to test for compound auto fluorescence at 535 nm (green) in HEK293 cells (AID 720680)
[12] = qHTS assay to test for compound auto fluorescence at 460 nm (blue) in HEK293 cell free culture (AID 720681)
Procedure, shortened: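 Compounds were added to cell-free DMEM with 10% FBS and fluorescence read directly. The blue channel used 405 nm excitation and 460 nm emission, with triamterene as the reference fluorophore.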

[13] = qHTS assay to test for compound auto fluorescence at 535 nm (green) in HEK293 cell free culture (AID 720682)
Procedure, shortened: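 DMEM + 10% FBS, cell-free; cpd or DMSO pinned in; Ex485/Em535 read; output as fluorescein-equivalent signal.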

[14] = qHTS assay to test for compound auto fluorescence at 590 nm (red) in HepG2 cell free culture (AID 720684)
Procedure, shortened: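 Compounds are added to culture medium (MEM, 10% FBS) lacking cells, then fluorescence is read at excitation 540 nm, emission 590 nm, with Rose Bengal sodium as the equivalency standard.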

[15] = qHTS assay to test for compound auto fluorescence at 460 nm (blue) in HepG2 cell free culture (AID 720685)
Procedure, shortened: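 Compound (23 nL) or DMSO pinned into cell-free MEM with 10% FBS; blue fluorescence read at 405/460 nm excitation/emission, expressed as auto-fluorescence equivalency to triamterene.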

[16] = qHTS assay to test for compound auto fluorescence at 535 nm (green) in HepG2 cell free culture (AID 720686)
[17] = qHTS assay to test for compound auto fluorescence at 460 nm (blue) in HepG2 cells (AID 720687)
Procedure, shortened: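 HepG2 cells in MEM with 10% FBS, attached overnight at 37 C, were exposed to compound or DMSO for 1 hr at 37 C, 5% CO2. Blue fluorescence was read at 405/460 nm, with triamterene as reference fluorophore.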

[18] = biological target: Glucocorticoid receptor (Homo sapiens) (UniProt P04150); assay: qHTS assay to identify small molecule agonists of the glucocorticoid receptor (GR) signaling pathway (AID 720691; active = well fitted activation curve with a large enough effect in the signal ratio in the repeat runs, not every such curve was filed as active; the % refers to the signal ratio)
Chain of Glucocorticoid receptor (Homo sapiens) (P04150 whole entry, looked up): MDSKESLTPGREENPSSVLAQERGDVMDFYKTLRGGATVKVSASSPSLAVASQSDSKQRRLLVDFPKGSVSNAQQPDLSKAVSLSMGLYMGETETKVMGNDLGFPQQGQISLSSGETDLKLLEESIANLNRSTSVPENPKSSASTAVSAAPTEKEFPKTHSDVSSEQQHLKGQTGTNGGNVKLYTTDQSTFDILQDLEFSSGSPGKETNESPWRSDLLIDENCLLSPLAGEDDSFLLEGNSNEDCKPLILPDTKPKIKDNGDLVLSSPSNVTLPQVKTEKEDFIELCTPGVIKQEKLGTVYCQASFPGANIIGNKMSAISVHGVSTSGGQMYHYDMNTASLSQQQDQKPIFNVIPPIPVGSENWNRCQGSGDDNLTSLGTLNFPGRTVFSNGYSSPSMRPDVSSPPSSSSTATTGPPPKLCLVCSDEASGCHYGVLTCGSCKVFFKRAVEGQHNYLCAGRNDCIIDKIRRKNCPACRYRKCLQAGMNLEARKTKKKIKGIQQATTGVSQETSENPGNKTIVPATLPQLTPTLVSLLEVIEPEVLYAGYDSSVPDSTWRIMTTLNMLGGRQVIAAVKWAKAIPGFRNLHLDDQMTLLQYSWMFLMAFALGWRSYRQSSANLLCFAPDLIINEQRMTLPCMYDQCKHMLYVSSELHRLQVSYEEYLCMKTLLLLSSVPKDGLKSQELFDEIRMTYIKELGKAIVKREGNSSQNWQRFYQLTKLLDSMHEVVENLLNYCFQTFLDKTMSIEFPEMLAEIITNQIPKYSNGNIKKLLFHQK
Procedure, shortened: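 Reporter read-out: fluorescence intensity following 2 h room-temperature LiveBLAzer B/G FRET substrate loading. Prior step: GR-bla HeLa cells held 4 h, then treated 18 h at 37 C.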

[19] = qHTS assay to test for compound auto fluorescence at 590 nm (red) in HEK293 cell free culture (AID 720683)
Procedure, shortened: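 Cell-free wells of DMEM with 10% FBS received compound, and intrinsic fluorescence was read at excitation/emission 540/590 nm. Values expressed as equivalence to Rose Bengal sodium.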

[20] = biological target: Glucocorticoid receptor (Homo sapiens) (UniProt P04150); assay: qHTS assay to identify small molecule antagonists of the glucocorticoid receptor (GR) signaling pathway (AID 720692; active = well fitted inhibition curve with a large enough effect in the signal ratio in the repeat runs, not every such curve was filed as active; the % refers to the signal ratio)
Procedure, shortened: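 Dexamethasone (5 nM final) stimulated a stably integrated GRE-beta-lactamase reporter in HeLa cells during 18 h co-incubation with compounds; signal was quantified as fluorescence intensity of B/G FRET substrate after 2 h.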
% is scaled to controls: 0 for no effect and ±100 for the full control effect.

CN1C(C)(C)CCCC1(C)C
inactive: outcome [1] | Potency [2] | outcome [3] | Potency [4] | outcome [5] | Potency [6] | outcome [7] | outcome [8] | outcome [9] | outcome [10] | outcome [11] | outcome [12] | outcome [13] | outcome [14] | outcome [15] | outcome [16] | outcome [17] | Potency [18]

Cc1ccsc1/C=C/C1=NCCCN1C
inactive: outcome [1] | Potency [2] | outcome [3] | Potency [4] | outcome [5] | Potency [6] | fluorescence, relative to Rose Bengal [7] 0.162% [at 18.6 µM] | fluorescence, % of fluorescein control [8] 0.0988% [at 18.6 µM] | fluorescence, % of triamterene [9] -0.421% [at 18.6 µM] | fluorescence, % of fluorescent control [10] -1.08% [at 18.6 µM] | fluorescence, % of fluorescein [11] 0.007% [at 18.6 µM] | fluorescence, % of fluorescent control [12] -0.0198% [at 18.6 µM] | activity change [13] 0.0151% [at 18.6 µM] | fluorescence, % of fluorescent control [19] -0.0392% [at 18.6 µM] | fluorescence, % of Rose Bengal [14] -0.469% [at 18.6 µM] | fluorescence, % of fluorescent control [15] -0.0937% [at 18.6 µM] | fluorescence, % of fluorescein control [16] -0.205% [at 18.6 µM] | fluorescence, % of fluorescent control [17] 0.164% [at 18.6 µM] | Potency [18] | outcome [20]

CCCCNc1ccc(C(=O)OCCN(C)C)cc1
inactive: outcome [1] | Potency [2] | outcome [3] | Potency [4] | outcome [5] | Potency [6] | fluorescence, relative to Rose Bengal [7] -0.178% [at 18.6 µM] | fluorescence, % of fluorescein control [8] -0.0004% [at 18.6 µM] | fluorescence, % of triamterene [9] 0.259% [at 18.6 µM] | fluorescence, % of fluorescent control [10] 0.151% [at 18.6 µM] | fluorescence, % of fluorescein [11] -0.108% [at 18.6 µM] | fluorescence, % of fluorescent control [12] 0.0181% [at 18.6 µM] | activity change [13] -0.0203% [at 18.6 µM] | fluorescence, % of fluorescent control [19] -0.282% [at 18.6 µM] | fluorescence, % of Rose Bengal [14] 0.315% [at 18.6 µM] | fluorescence, % of fluorescent control [15] 0.0923% [at 18.6 µM] | fluorescence, % of fluorescein control [16] -0.0132% [at 18.6 µM] | fluorescence, % of fluorescent control [17] 0.0537% [at 18.6 µM] | Potency [18]

c1ccc2c(c1)ccc1c3ccccc3ccc21
inactive: outcome [1] | outcome [3] | Potency [4] | outcome [5] | Potency [6] | outcome [7] | outcome [8] | outcome [9] | outcome [10] | outcome [11] | outcome [12] | outcome [13] | outcome [19] | outcome [14] | outcome [15]
active: Potency [2] 0.881 µM

OCCN(CCO)c1cccc(Cl)c1
inactive: outcome [1] | Potency [2] | outcome [3] | Potency [4] | outcome [5] | Potency [6] | outcome [7] | outcome [8] | outcome [9] | outcome [10] | outcome [11] | outcome [12] | outcome [13] | outcome [19] | outcome [14] | outcome [15] | outcome [16] | outcome [17]

CC(=O)NCCCCCC(=O)O
inactive: outcome [1] | Potency [2] | outcome [3] | Potency [4] | outcome [5] | Potency [6] | outcome [7] | outcome [8] | outcome [9] | outcome [10] | outcome [11] | outcome [12] | outcome [13] | outcome [19] | outcome [14] | outcome [15] | outcome [16] | outcome [17]

COC(=O)[C@@H]1[C@H]2C[C@H]3c4[nH]c5ccccc5c4CCN3C[C@@H]2CC[C@@H]1O
inactive: outcome [1] | Potency [2] | outcome [3] | Potency [4] | outcome [5] | Potency [6] | outcome [7] | outcome [8] | outcome [9] | outcome [10] | outcome [11] | outcome [12] | outcome [13] | outcome [19] | outcome [14] | outcome [15] | outcome [17]

C=CCCCCCCCCCCCC
inactive: outcome [1] | Potency [2] | outcome [3] | Potency [4] | outcome [5] | Potency [6] | outcome [7] | outcome [8] | outcome [9] | outcome [10] | outcome [11] | outcome [12] | outcome [13] | outcome [19] | outcome [14] | outcome [15] | outcome [16] | Potency [18] | outcome [20]

CCOC(=O)[C@H](CCc1ccccc1)N[C@@H](C)C(=O)N1C(=O)N(C)C[C@H]1C(=O)O
inactive: outcome [1] | Potency [2] | outcome [3] | Potency [4] | outcome [5] | Potency [6] | outcome [7] | outcome [8] | outcome [9] | outcome [10] | outcome [11] | outcome [12] | outcome [13] | outcome [19] | outcome [14] | outcome [15] | outcome [16] | outcome [17]

CCOC(=O)c1ccc(OC(=O)CCCCCN=C(N)N)cc1
inactive: outcome [1] | Potency [2] | outcome [3] | Potency [4] | outcome [5] | Potency [6] | fluorescence, relative to Rose Bengal [7] -0.309% [at 18.6 µM] | fluorescence, % of fluorescein control [8] 0.0329% [at 18.6 µM] | fluorescence, % of triamterene [9] -0.0421% [at 18.6 µM] | fluorescence, % of fluorescent control [10] 0.895% [at 18.6 µM] | fluorescence, % of fluorescein [11] -0.102% [at 18.6 µM] | fluorescence, % of fluorescent control [12] -0.0274% [at 18.6 µM] | activity change [13] -0.162% [at 18.6 µM] | fluorescence, % of Rose Bengal [14] -0.0877% [at 18.6 µM] | fluorescence, % of fluorescent control [15] 0.0222% [at 18.6 µM] | fluorescence, % of fluorescein control [16] -0.0655% [at 18.6 µM] | fluorescence, % of fluorescent control [17] 0.0159% [at 18.6 µM]

Nc1ccc2cc(S(=O)(=O)O)cc(O)c2c1
inactive: outcome [1] | Potency [2] | outcome [3] | Potency [4] | outcome [5] | Potency [6] | outcome [7] | outcome [8] | outcome [9] | outcome [10] | outcome [11] | outcome [12] | outcome [13] | outcome [19] | outcome [14] | outcome [16]

O=C(NCCN1CCOCC1)c1ccc(Cl)cc1
inactive: outcome [1] | Potency [2] | outcome [3] | Potency [4] | outcome [5] | Potency [6] | outcome [7] | outcome [8] | outcome [9] | outcome [10] | outcome [11] | outcome [12] | outcome [13] | outcome [19] | outcome [14] | outcome [15] | outcome [17]

CN(C)C(=O)CNC(=O)Cc1ccccc1
inactive: outcome [1] | Potency [2] | outcome [3] | Potency [4] | outcome [5] | Potency [6] | outcome [7] | outcome [8] | outcome [9] | outcome [10] | outcome [11] | outcome [12] | outcome [13] | outcome [19] | outcome [14] | outcome [15] | outcome [16] | outcome [17] | Potency [18] | outcome [20]

O=C(OCC1(COC(=O)c2cccnc2)CCCC(COC(=O)c2cccnc2)(COC(=O)c2cccnc2)C1O)c1cccnc1
inactive: outcome [1] | Potency [2] | outcome [3] | Potency [4] | outcome [5] | Potency [6] | outcome [7] | outcome [8] | outcome [9] | outcome [10] | outcome [11] | outcome [12] | outcome [13] | outcome [19] | outcome [14] | outcome [15] | outcome [16] | outcome [17] | Potency [18] | outcome [20]
